Compound activity as filed in PubChem.
MMP13 inh: blocks human MMP13 activity; MMP-13 fTHP FRET cleavage, Mca fluorescence; inhibition, % at 4 µM; P45452; 65,000 tested, 0.07% active;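 active = inhibition above the mean of compound-free control plate wells plus 3 SD, cut at about 14% in these data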;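 note: 0% = DMSO wells and 100% = wells with reference MMP-13 inhibitor after basal subtraction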
FXIIa inh mix: inhibitors of human coagulation factor XIIa, pooled mixtures | P00748 | purified FXIIa, fluorogenic substrate | inhibition, % at 5 µM | 62,000 tested, 0.2% active;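 note: 0% = enzyme without compound and 100% = no enzyme blank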
WNV protease inh: WNV NS2B-NS3 proteinase inhibition. P06935. WNV NS2B-NS3 protease, fluorogenic substrate Ex360/Em465; stronger effect = lower value. z-score (test concentration not listed). 65,000 tested, 0.18% active. AID 577; in the data active = z-score below about -3
MT1-MMP txn act: activates MT1-MMP transcription | HT1080 MT1-MMP promoter luciferase reporter, luminescence, overnight; stronger effect = higher value | AID 750 | 86,000 tested, 0.16% active | activation factor at 10 µM;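 active = activation factor of at least 2 for MT1-MMP transcription at 10 µM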
FXIa mix inh: inhibitors of human coagulation factor XIa, pooled mixtures; purified FXIa, fluorogenic substrate; inhibition, % at 5 µM; 62,000 tested, 0.19% active;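 note: each value is inhibition by a whole ten-compound pool holding the compound; 0% = enzyme with no mixture and 100% = wells lacking enzyme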
E coli RNAP: blocks E. coli RNA polymerase transcription; P0A8V2; fluorescence transcription assay; inhibition, %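 (tested at 10 µM)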; 62,000 tested, 0.2% active; in the data active = inhibition above about 20%;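 note: 0% = enzyme without compound and 100% = no enzyme blank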
Starred values were filed as active, the others as inactive; . = no result given. Compounds with a hit are over-represented: about 0.69% of the library has one in this group of screens. Cut-off read from the data, not from the text of the source, unless noted: active = inhibition above about 20% (passing the limit was not always enough); inactive = the rest.

SMILES	MMP13 inh	FXIIa inh mix	WNV protease inh	MT1-MMP txn act	FXIa mix inh	E coli RNAP
CCc1cc2c(SCC(=O)c3ccccc3)ncnc2s1	.	.	.	1.4	.	.
CCC(c1nnnn1C(C)(C)C)N(Cc1cccs1)Cc1cc2cc(C)c(C)cc2n2nnnc12 (stereo unspecified)	.	.	.	1.2	.	.
NC(=O)NCc1ccccc1	.	.	.	0.9	.	.
N/C(=N\OC(=O)c1ccco1)c1ccccc1	.	.	.	2*	.	.
CC[Si](CC)(CC)c1c2c(nc3ccc(OC)cc13)-c1cccc(=O)n1C2	.	.	.	1	.	.
COc1cccc2c1C(=O)c1c(O)c3c(c(O)c1C2=O)C[C@@](O)(C(=O)CO)C[C@@H]3O[C@H]1C[C@H](N)[C@H](O)[C@H](C)O1	10	6	0.4	0.5	3	32*
CCCCCC1=C2CNC(Cc3ccccc3)(C(=O)OC)C=C2C(C)C1=O (stereo unspecified)	.	.	.	1.1	.	.
CCN(CC)C(=O)c1sc(NC(=O)c2ccc3c(c2)OCO3)c(C#N)c1C	.	.	.	1.1	.	.
COC(=O)C1(Cc2ccccc2)C=C2C(=C(C(C)C)C(=O)C2C)CN1 (stereo unspecified)	.	.	.	2.1*	.	.
O=C(NCc1ccc2c(c1)OCO2)c1c[nH]c2ccc(S(=O)(=O)N3CCOCC3)cc2c1=O	2	4	1.5	1.1	-2	0
COC(=O)c1ccc(C(/C=C/[C@@H](C)CO)NC(=O)OCc2ccccc2)cc1 (stereo partly specified)	.	.	.	1.2	.	.
O=C(Nc1cccc(-c2nnc(-c3ccco3)o2)c1)C(c1ccccc1)c1ccccc1	.	.	.	1.1	.	.
O=C(NCc1ccccc1)c1c[nH]c2cc3c(cc2c1=O)OCCO3	.	.	.	2.2*	.	.
CCCNC(=O)c1cc(-c2ccc(Br)cc2)on1	0	-11	0.38	1.5	1	4
CN(C)c1ccc(/C=N/N2C(=S)SC(C)(C)C2N(O)C(=O)Nc2ccc([N+](=O)[O-])cc2)cc1 (stereo unspecified)	.	.	.	1.2	.	.
Cc1cc(C)n2nc(Nc3ccccc3)cc2n1	-12	3	-0.92	2*	3	12
O=C(OCC(=O)c1c[nH]c2ccccc12)C1=COCCO1	-4	-18	0.46	2.1*	10	14
CCCc1[nH]nc2c1C(c1cn[nH]c1-c1ccc(F)cc1)C(C#N)=C(N)O2 (stereo unspecified)	1	1	-0.56	1.1	21*	12
COC(=O)c1ccc(C(NC(=O)OCc2ccccc2)/C(=C/[C@@H](C)C(=O)NCc2ccc(S(C)(=O)=O)cc2)C(F)(F)F)cc1 (stereo partly specified)	.	.	.	1.1	.	.
Cc1ccccc1-c1noc(-c2ccc(O)cc2)n1	-1	3	-1.5	1.1	2	.
COc1ccc(OC)c(-c2cc(C(=O)Nc3c(C)nn(Cc4ccc(Cl)cc4)c3C)no2)c1	-8	8	-0.61	1	6	6
CCCC[C@@H]1C[C@H]1C(NC(=O)c1ccccc1)c1ccc(C(=O)OC)cc1 (stereo partly specified)	.	.	.	1.2	.	.
COc1nc2c(s1)C(=O)NCCC2	-6	20*	-1.2	1.2	7	1
CC(=O)c1ccc(-n2nncc2C(C)(C)C)cc1	4	34*	-1.4	1.1	1	0
CNc1sc(C(=O)c2ccccc2F)c(N)c1-c1nc2ccccc2s1	.	.	.	2.1*	.	.
SMILES	MMP13 inh	FXIIa inh mix	WNV protease inh	MT1-MMP txn act	FXIa mix inh	E coli RNAP
Cc1sc(NC(=O)c2ccco2)c(CN2CCN(c3ccccn3)CC2)c1C	-2	3	-1	1.3	46*	2
O=C(CN1C(=O)c2ccccc2S1(=O)=O)N1CCOCC1	4	-26	2.4	2.1*	2	0
CC(C)OC(=O)c1cccc(NC(=O)c2ccccc2)c1	.	.	.	2.1*	.	.
COc1ccccc1C1NC(=O)NC(C)=C1C(C)=O (stereo unspecified)	-3	72*	-1.6	1	12	1
CC(=O)C1=C(C)Nc2cc(C(F)(F)F)ccc2S1	-4	3	-0.73	1	14	62*
CC(=O)C(C(C)=O)c1c(Cl)c(O)c(O)c2c(C(=O)c3ccccc3)coc12	0	10	-2.4	1	10	32*
CC(=O)C(CC(=O)N1CCCc2ccccc21)C(=O)Nc1ccc(F)cc1 (stereo unspecified)	.	.	.	1.2	.	.
Cc1sc2c(c1C)CN(Cc1ccco1)CN2C(=O)c1ccccc1	-3	6	-0.36	2.1*	5	-1
CC1CCN(CCCNC(=O)C2CCN(S(=O)(=O)N3CCCCC3)CC2)CC1	-7	-2	-1.1	1.1	-3	7
COC(=O)c1ccc(Nc2nc(C)cc(C)n2)cc1	.	.	.	1.1	.	.
CC1CCCCN1CCNC(=O)C1CCN(S(=O)(=O)N2CCCCC2)CC1 (stereo unspecified)	0	21*	0.59	1.1	-3	8
O=C(Cn1nnc(-c2ccccc2F)n1)Nc1ccc2c(c1)OCO2	16*	2	0.12	0.9	7	3
COC(=O)[C@@H]1C[C@@]2(O)[C@H](O)[C@H](O)[C@H](O)C[C@H]2N1Cc1ccc(-c2ccccc2)cc1	.	.	.	1	.	.
C=CCn1c(SCC(=O)OC)nc2sc3c(c2c1=O)CCN(C)C3	-26	.	-7.4*	1.3	.	7
CCOc1ccc2nc(NC(=O)CN3CCC(n4nnc5cc(F)ccc54)CC3)sc2c1	-17	31*	0.79	1.3	4	-7
O=C(CCCNS(=O)(=O)c1cccc2nsnc12)NC1CCCCC1	2	-22	-0.57	1	6	26*
O=C(Nc1ccc2c(c1)oc1ccccc12)c1ccc2c(c1)OCO2	-1	4	0.09	1.2	7	7
COc1cccc2cc(-c3csc(CCn4nc(C)cc4C)n3)c(=O)oc12	-8	-5	-4.6*	1.4	5	1
COc1ccc(CCn2c(SCC(=O)Nc3cc(C)on3)nc3ccccc3c2=O)cc1OC	4	-17	-0.58	1	4	4
CC(C)N(Cc1nc(-c2ccccc2)no1)C(=O)CN(C)S(=O)(=O)c1ccc(Br)cc1	.	.	.	1.3	.	.
C=CCNC(=O)NS(=O)(=O)c1ccc(C)cc1	1	2	0.82	1.2	22*	9
O=C1NCCCC2c3c(cc(Br)c(O)c3Br)OC12N1CCCCC1 (stereo unspecified)	.	.	.	1.1	.	.
O=C(Nc1ccccc1O)c1cc(S(=O)(=O)N2CCOCC2)ccc1Cl	5	-18	-0.72	1.1	11	1
CCCCNC(=O)C1CCN(Cc2ccc(OCc3ccccc3)cc2)CC1	.	.	.	2*	.	.
CCOC(=O)C1=c2s/c(=C\c3cccnc3)c(=O)n2C(N)=C(C(=O)OC)C1c1cccnc1 (stereo unspecified)	.	.	.	1.1	.	.
SMILES	MMP13 inh	FXIIa inh mix	WNV protease inh	MT1-MMP txn act	FXIa mix inh	E coli RNAP
O=C(O)CSC12CC3CC(C1)CC(C(=O)O)(C3)C2	3	-4	1.1	1.2	24*	-1
COCCN1Cc2c(sc(C)c2C)N(C(=O)c2ccccc2)C1	-2	-5	-0.65	1.5	2	-3
COc1cccc(C(=O)NC2(C(F)(F)F)N=C3SCCN3C2=O)c1 (stereo unspecified)	-1	5	-4.8*	1	-2	5
CN(C)CCNC(=O)c1cc2ccccc2oc1=O	-17	21*	0.38	1.2	3	12
O=C(Cn1nnc(-c2ccncc2)n1)Nc1ccc2c(c1)CCC2	15*	1	0.22	1.2	3	11
COC(=O)c1cc2c(C)nn(-c3ccccc3)c2s1	-20	5	0.66	1.1	1	.
